Assay outcomes from PubChem BioAssay.
ADAM17 inh: ADAM17 inhibition, QFRET primary screen | P78536 | recombinant ADAM17, EDANS/DABCYL FRET peptide cleavage | inhibition, % at 6.95 µM | actives 0.83% (n = 370,000) | AID 720648;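 active = inhibition above the mean of compounds lying between control limits plus 3 SD, set per campaign, cut at about 8.5% in these data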;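 also: 0% = DMSO-only wells as the low control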
ADAM10 inh: ADAM10 inhibition, QFRET primary screen; O14672; inhibition, % at 7 µM; recombinant ADAM10, EDANS/DABCYL FRET peptide cleavage, 3 h; actives 0.62% (n = 370,000);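 active = inhibition above a per-campaign cutoff equal to the mean of compounds falling between control-based bounds plus 3 SD, cut at about 20% in these data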;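 also: 0% = DMSO wells while the 100% control is not disclosed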
Target sequence (O14672 214-748 limits assumed): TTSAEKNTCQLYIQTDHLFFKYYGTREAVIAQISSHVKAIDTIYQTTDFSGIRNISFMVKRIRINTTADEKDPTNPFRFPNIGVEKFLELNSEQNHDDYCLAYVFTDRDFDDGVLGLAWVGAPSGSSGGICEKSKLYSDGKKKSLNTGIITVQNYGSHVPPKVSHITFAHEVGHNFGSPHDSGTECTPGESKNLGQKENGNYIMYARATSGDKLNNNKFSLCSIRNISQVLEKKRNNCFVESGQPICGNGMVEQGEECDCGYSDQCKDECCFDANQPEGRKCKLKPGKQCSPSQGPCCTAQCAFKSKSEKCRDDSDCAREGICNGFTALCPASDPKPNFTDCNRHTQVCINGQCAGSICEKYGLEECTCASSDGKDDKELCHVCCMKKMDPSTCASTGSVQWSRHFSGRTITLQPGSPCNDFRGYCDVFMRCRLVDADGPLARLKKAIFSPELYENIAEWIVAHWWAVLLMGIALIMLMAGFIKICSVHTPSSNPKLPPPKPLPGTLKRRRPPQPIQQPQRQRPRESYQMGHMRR
FAS TE block: FAS thioesterase (human) inhibition; AID 602261; inhibition, % at 15 µM; P49327; actives 0.67% (n = 360,000); recombinant FAS-TE, OMFH fluorogenic substrate, fluorescence endpoint;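 active = compounds whose normalised, plate-corrected inhibition of enzyme fluorescence in the single-dose primary screen is 50% or more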;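 also: 0% = DMSO with enzyme and 100% = substrate without enzyme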
KLK7 zymogen act: activates the human kallikrein-7 zymogen; P49862; purified proKLK7, EDANS-DABCYL substrate fluorescence; 100% is mature enzyme control, 0% vehicle; activation, % at 7 µM; actives 0.9% (n = 370,000);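 active = activation above the mean of all tested compounds plus 3 SD, computed per campaign excluding outliers beyond control limits, cut at about 13% in these data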
NR3A LBD binder: modulates the human NR3A ligand-binding domain; NR3A LBD differential scanning fluorimetry, Tm shift; 0% = protein alone, 100% = glycine-bound protein; Tm shift relative to glycine control, % at 25 µM; actives 2.5% (n = 340,000);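 active = melting temperature shift of at least 10% of the positive control shift, at one fixed dose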
ADAM10 counter: inhibits human ADAM10 in ADAM17 exosite counter-screen; shares compounds with ADAM17 inh; recombinant ADAM10, EDANS/DABCYL FRET peptide cleavage, 3 h; inhibition, % at 6.95 µM; actives 47% (n = 2,900); AID 743256;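 active = mean inhibition over the triplicate runs exceeds the activity threshold set in the earlier primary screen, cut at about 20% in these data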;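 also: 0% = DMSO wells and 100% = marimastat wells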
ADAM17 confirm: human ADAM17 inhibition, confirmation | recombinant ADAM17, EDANS/DABCYL QFRET peptide cleavage | inhibition, % at 6.95 µM | actives 65% (n = 2,900) | shares compounds with ADAM17 inh;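 active = mean inhibition across replicates above the hit cutoff set in the primary screen, cut at about 8.5% in these data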;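 also: 0% = DMSO wells and 100% = marimastat wells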
Starred values were filed as active, the others as inactive; nt = no result shown. Compounds with a hit are over-represented: about 4.6% of the library has one in this group of screens.

SMILES	ADAM17 inh	ADAM10 inh	FAS TE block	KLK7 zymogen act	NR3A LBD binder	ADAM10 counter	ADAM17 confirm
COc1ccc(S[C@@H](CCN2CC[C@H](C)CCC2=O)c2ccccc2)cc1	14*	15	29	0	-3	16	11*
CCOC(=O)[C@]12CCCCC/C=C\1N(Cc1ccc(OC)cc1)C(=O)[C@H]2CC(=O)N1CCC(c2ccccc2)CC1	9.4*	11	nt	1	nt	11	7
CN1CCN(c2ccccc2NC(=O)c2ccc(-c3cccc([N+](=O)[O-])c3)o2)CC1	1	2	29	1	-8	nt	nt
CNC(=O)c1[nH]cnc1C(=O)N[C@@H](Cc1ccccc1)C(=O)OCc1ccccc1	1	10	2	0	-3	nt	nt
COc1ccc(N2C(=O)C3C(C2=O)C3(c2ccccc2)c2ccccc2)cc1 (stereo not given)	13*	17	20	1	4	9	7
COc1ccc(NC(=O)C(c2ccc(C)cc2)N(C)C(=O)Cc2cccs2)cc1 (stereo not given)	9.0*	7	12	0	-2	2	6
OCCOCCn1c(C2CCCN2c2nc(-c3ccc(F)cc3)cs2)nc2cc(C(F)(F)F)ccc21 (stereo not given)	9.9*	12	18	0	-8	7	7
Cc1ccc(-c2csc(NC(=O)Cn3cnc4c3c(=O)n(C)c(=O)n4C)n2)cc1C	-2	-8	-5	4	0	nt	nt
CC(C)[C@H](N)C(=O)N1CCC[C@@H]1C(=O)N1CCC2CCN(S(=O)(=O)c3ccccc3)CC21 (stereo not given in full)	-3	3	nt	0	nt	nt	nt
Cc1ccccc1NC(=O)c1cc(C(=O)c2cc(Cl)ccc2O)cn(-c2ccccc2C)c1=O	9.7*	15	32	-5	14*	5	8
C[C@H]1CN(c2ccc(Br)cc2)C(=O)[C@@H]1CC(=O)Nc1ccccc1	11*	9	8	0	nt	7	6
CS(=O)(=O)c1ccc(OCCCN2CCC(C(O)(c3ccccc3)c3ccccc3)CC2)cc1	0	-4	nt	0	nt	nt	nt
Cc1ccccc1OCc1nnc(SCC(=O)Nc2ccc3c(c2)OCO3)n1C	2	3	-1	0	1	nt	nt
Cc1ccc(S(=O)(=O)N2C[C@H]3C(=O)C[C@@H](c4ccccc4)N(S(=O)(=O)c4ccccc4C)[C@H]3C[C@H]2c2ccccc2)cc1	11*	13	14	-1	nt	22*	9.9*
CC(C)COc1ccc(CNC(=S)N/N=C/c2ccc([N+](=O)[O-])cc2)cc1	-2	6	24	0	2	nt	nt
CC(=O)NNC(=O)CC(=O)Nc1nc(C23CC4CC(CC(C4)C2)C3)cs1	8.9*	4	2	0	-1	-12	0
COc1ccc(N2CCN(C(=O)CCC(=O)N3CCOc4ccc(Cl)cc43)CC2)cc1	11*	11	8	0	3	29*	8
O=C1CC(N(CCc2ccccc2)C(=S)Nc2ccccc2)C(=O)N1c1ccccc1 (stereo not given)	8.7*	17	29	0	17*	11	8.9*
CC(C)[C@H]1COCCS(=O)(=O)N1Cc1ccccc1-c1cccc2c1oc1ccccc12	11*	19	39	-1	2	9	7
Cc1cc2c(c(=O)o1)[C@@]1(C(=O)Nc3ccccc31)C1=C(CCCC1=O)O2	-5	-9	nt	0	nt	nt	nt
CCOC(=O)c1c(C)[nH]c(C)c1C(=O)CSc1nc2ccccc2c(=O)n1-c1ccc(F)cc1	10*	19	22	-1	-5	22*	15*
CC(C)CC1NC(=O)c2ccc(Cl)cc2-n2c1nc1cc(F)ccc1c2=O (stereo not given)	11*	9	nt	1	nt	21*	12*
COc1ccc(C)cc1S(=O)(=O)N(C)CC(=O)Nc1ccc2c(c1)OCO2	10*	14	-7	0	0	5	5
C[C@@H]1ON(C)[C@H]2C[C@H]3c4[nH]c5c(-c6cccc(F)c6)cccc5c4CCN3C(=O)[C@@H]12	-50	-175	nt	-6	nt	nt	nt
C[C@H]1CN([C@@H](C)CO)C(=O)CCCn2cc(nn2)CO[C@@H]1CN(C)C(=O)c1ccc2ccn(C)c2c1	-4	-13	nt	0	nt	nt	nt
SMILES	ADAM17 inh	ADAM10 inh	FAS TE block	KLK7 zymogen act	NR3A LBD binder	ADAM10 counter	ADAM17 confirm
O=C(Nc1ccc(S(=O)(=O)N2CCCCC2)cc1)c1ccc(CN2CCc3ccccc3C2)cc1	8.8*	16	15	0	-2	16	9.6*
Nc1[nH]c(C(=O)c2ccccc2)c(-c2ccccc2Br)c1C(=O)NCCc1c[nH]c2ccccc12	4	4	23	0	nt	nt	nt
COc1ccc(Cn2nnnc2C(c2cccs2)N2CCOCC2)cc1 (stereo not given)	8.7*	5	-4	0	1	6	11*
CC1(c2ccccc2)NC(=O)N(CC(=O)Nc2ccc3c(c2)OCO3)C1=O (stereo not given)	0	-5	-9	0	-2	nt	nt
COC(=O)C1=C(C)N(Cc2ccccc2C(F)(F)F)C(=NCc2ccccc2C(F)(F)F)NC1c1cccc(F)c1 (stereo not given)	0	7	nt	0	nt	nt	nt
O=S1(=O)N[C@H](Cc2ccccc2)COc2cc(N3CCOCC3)ccc21	-2	-13	nt	0	nt	nt	nt
CCc1noc2cc(-c3ccccc3)n(C)c(=O)c12	0	5	nt	0	nt	nt	nt
CN(C(=O)[C@@H](Cc1ccccc1)NC(=O)[C@H]1O[C@@H](n2cnc3c(=O)[nH]c(N)nc32)[C@H](O)[C@@H]1O)C1CCCCC1	-5	-10	nt	0	nt	nt	nt
COc1ccc(CNCC#Cc2ccccc2)c(OC)c1	-2	-1	nt	0	nt	nt	nt
Cc1cccc(NS(=O)(=O)c2ccc(C(=O)N3CCN(c4ccccc4O)CC3)cc2)c1C	6	10	3	1	-2	nt	nt
COC(=O)N1C[C@H](OCCCOCc2ccccc2)[C@H]2C[C@@H]1c1ccccc1O2	-3	-2	nt	0	nt	nt	nt
O=C(CCNS(=O)(=O)c1ccccc1C(F)(F)F)NCCCSc1ccccc1	8.7*	9	14	0	-2	14	10*
C[C@@H]1CN([C@@H](C)CO)S(=O)(=O)c2ccc(Br)cc2O[C@@H]1CN(C)Cc1ccc2c(c1)OCO2	2	8	nt	0	nt	nt	nt
Cc1ccc(N(CC(=O)NCc2ccncc2)S(C)(=O)=O)cc1Cl	-3	-6	-11	0	3	nt	nt
